We go through 20 compounds from PubChem BioAssay (NCATS).

A short description of test [1]: qHTS assay for small molecule agonists of the antioxidant response element (ARE) signaling pathway (AID 651741; active means well fitted activation curve with a large enough effect in the signal ratio; the % refers to the signal ratio; further: potency means the concentration at half of the fitted maximal effect; on activation: % of control where 0% means no effect). As to conditions: HepG2 ARE-bla reporter, beta-lactamase FRET ratio, 16 h; series mostly up to 96 µM. A digest of the protocol: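 CellSensor ARE-bla HepG2 cells (2,000/well) carrying ARE-driven beta-lactamase, exposed 16 h at 37 C. LiveBLAzer B/G FRET substrate added for 2 h at room temperature; fluorescence intensity read.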

A short description of test [2]: qHTS assay for small molecule activators of the p53 signaling pathway (AID 651743; active means well fitted activation curve with a large enough effect in the signal ratio, not every such curve was filed as active; the % refers to the signal ratio; further: % of control where 0% means no effect). As to conditions: HCT-116 p53RE-bla, beta-lactamase FRET ratio, 16 h; stronger effect = higher value. In a few lines:
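p53RE-bla HCT-116 cells carrying a beta-lactamase reporter under p53 response elements were exposed to compounds for 16 hours at 37 C. Reporter activity read as fluorescence after 2 hours at room temperature with LiveBLAzer B/G FRET substrate.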

A short description of test [3]: qHTS assay for small molecule activators of the nuclear factor-kappa B (NF-kB) signaling pathway (AID 651749; active means well fitted activation curve with a large enough effect in the signal ratio; the % refers to the signal ratio; further: % of control where 0% means no effect). As to conditions: NF-kB-bla ME-180 cells, beta-lactamase FRET ratio, 16 h; stronger effect = higher value. A digest of the protocol: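 NF-kB-bla ME-180 cells carrying a beta-lactamase reporter under an NF-kB response element, 2,000 cells/well, exposed to compound for 16 hr at 37C; FRET-based beta-lactamase fluorescence read-out of pathway activation.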

Test [4] in a line: qHTS assay for small molecule disruptors of the mitochondrial membrane potential - 1 hr assay (AID 651754; calls by dose curve; further: on the % scale 0 is the no-effect control and ±100 the full control effect; nearly all actives have a fitted effect of over 35% in size). As to conditions: series mostly up to 92.2 µM. In a few lines: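 HepG2 cells, attached overnight, were exposed to compound for 1 hr at 37C, then stained 30 min with a potentiometric dye. Ratio of red aggregate (590nm) to green monomer (535nm) fluorescence reports membrane potential; collapse shifts signal toward green.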

Test [5] in a line: qHTS assay for small molecule disruptors of the mitochondrial membrane potential - 5 hr assay (AID 651755; calls by dose curve; further: on the % scale 0 is the no-effect control and ±100 the full control effect; nearly all actives have a fitted effect of over 40% in size). Particulars: JC-1-type ratio dye; series mostly up to 92.2 µM. A digest of the protocol:
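HepG2 cells (2,000/well), attached overnight, exposed to compound 5 hr at 37C, then Mito-MPS dye 30 min. Fluorescence read for monomers (490/535 nm) and aggregates (540/590 nm).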

A short description of test [6]: qHTS Assay for Identification of Small Molecule Agonists for NFkB Signaling Pathway. (AID 624478). Further: 0% is about no effect. Particulars: NFkB pathway reporter cell assay, agonist mode, cells co-stimulated with 10 pM TNF alpha; series mostly up to 46.1 µM. A digest of the protocol: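 NFkB-bla ME-180 cells carry a beta-lactamase reporter. They received compound plus TNF alpha at 10 pM final (its EC50) for 5 h at 37 C. Reporter activity was read as 460/530 nm emission ratio after 2 h LiveBLAzer substrate loading.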

Test [7] is described as follows: Cell Proliferation Assay against the TMD8 Cell Line (AID 651645).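 Further: cells exposed to compound for 48 h before reading.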 Particulars: TMD8 DLBCL cell line proliferation/viability; at 46.1 µM (top of the series). A digest of the protocol:
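Luminescent ATP read-out (CellTiter-Glo, 15 min RT) after 48 h compound exposure of log-growing TMD8 cells at 37C; percent activity scaled between DMSO as 100% and 9.2 uM bortezomib final as 0%.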

The nature of test [8]: Cell Proliferation Assay against the TMD8 Cell Line (Caspase readout at 16 hrs) (AID 651712). Further: potency means the concentration at half of the fitted maximal effect. As to conditions: TMD8 lymphoma cells, caspase activation luminescence; series mostly up to 46.1 µM. In a few lines: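 TMD8 cells in RPMI with 5% FBS were treated with compound for 16 h at 37 C, then caspase 3/7 activation was read by Caspase-Glo luminescence. Percent activity was scaled to DMSO (0%) and 9.2 uM bortezomib final (100%).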

The nature of test [9]: Cytotoxicity counterscreen for NFkB agonists and antagonists (AID 624476).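 Further: cells exposed to compound for 48 hours.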 Further: potency means the concentration at half of the fitted maximal effect. As to conditions: NFkB reporter cell line viability counterscreen; series mostly up to 46.1 µM.
Test [10] is described as follows: qHTS Assay for Identification of Small Molecule Antagonists for NFkB Signaling Pathway. (AID 624479; calls by dose curve; further: potency means the concentration at half of the fitted maximal effect). As to conditions: NFkB pathway reporter cell assay, antagonist mode; series mostly up to 38.3 µM.
Test [11] can be described thus: Cell Proliferation Assay against the HBL1 Cell Line (AID 651646).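 Further: cells exposed to compound for 48 h before reading.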 Particulars: HBL1 DLBCL cells; at 46.1 µM (top of the series). In a few lines:
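HBL1 ABC DLBCL cells, 500/well in RPMI with 5% FBS, treated for 48 h at 37C. Viability read by CellTiter-Glo luminescence, normalized to DMSO as 100% and 9.2 uM bortezomib as 0%.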

“And” between values parts separate entries of the source, which are not always exact repeats. Equal values may be shown once. Results filed as inconclusive are left out. Some structures have more than one record in an assay (separate samples or runs), and their calls can disagree. The source made the active and inactive calls. Unless noted, the call rests on the fitted dose curve; in most records, active means well fitted curve in the direction sought with a large enough effect; inconclusive means small, poorly fitted or top-dose-only effect, or another doubt; inactive means no such curve, though single readings can be large; an effect the other way counts as inactive or inconclusive.

As for `C[C@@H]1C[C@H]2[C@@H]3CCC4=CC(=O)C=C[C@]4(C)[C@@]3(F)[C@@H](O)C[C@]2(C)[C@@]1(O)C(=O)CO`, the Potency in test [1] was 42.2 µM (active) and inactive. The activation is -3.68% (inactive) and -5.63% (inactive) in [2]; -2.02% (inactive) and -1.92% (inactive) in test [3]. The compound was classed as inactive in test [4] and in [5].
With `Cc1cc2c(cc1C1(c3ccc(C(=O)O)cn3)CC1)C(C)(C)CCC2(C)C`, the call in test [6] was inactive. The viability (% of control) in test [7] was 79.3%. For the same compound, the Potency entry in [8] was “inactive”.
`O=C(O)Cc1cccc(OCCCN(Cc2cccc(C(F)(F)F)c2Cl)CC(c2ccccc2)c2ccccc2)c1`: in [9], the Potency was 26.4 µM (active). Besides, the viability (% of control) in test [7] came out at 8.71%.
In the case of `O=C(Nc1ccc(OC(F)(F)F)cc1)c1sccc1NCc1ccnc2ccccc12`, the Potency in test [9] is 33.2 µM (active). The result in test [6] was inactive. For the same compound, the viability (% of control) in test [7] worked out at 9.29%. In addition, the Potency entry in [8] was “inactive”.
Regarding `CN(C)CCCNC(=O)c1ccc(-c2cc(O)c3ncccc3c2)cc1`, the result in [6] was inactive. For the same compound, in test [10], the Potency result was “inactive”. Moreover, the viability (% of control) in test [7] came to 2.8%.
Turning to `Cc1c(C(=O)Nc2ccc(N3C[C@@H](C)O[C@@H](C)C3)nc2)cccc1-c1ccc(OC(F)(F)F)cc1`, the result in test [6] was inactive. In [7], the viability (% of control) worked out at 48.4%. For the same compound, the viability, percent of control in [11] was 32.3%.
In the case of `NC(=O)c1ccc(N(C(N)=O)c2c(F)cccc2F)nc1-c1ccc(F)cc1F`, the Potency entry in [9], in [10] and in test [8] was “inactive” each time. Moreover, in test [6], the compound was called inactive. Further, the viability (% of control) in [7] came to 81.2%.
Consider `OCCn1cc(-c2ccc3c(c2)CCC3=NO)c(-c2ccncc2)n1`, for which the Potency result in [9], in test [10] and in test [8] was “inactive” each time. Moreover, in [6], the compound was classed as inactive. The viability (% of control) in [7] came out at 80.7%.
Turning to `CCC(=O)N1CCN(c2ccc(-n3c(=O)ccc4cnc5ccc(-c6cnc7ccccc7c6)cc5c43)cc2C(F)(F)F)CC1`, the Potency was 13.2 µM (active) in test [9], 5.3 µM (active) in test [10] and 18.7 µM (active) in test [8]. In [6], the call was inactive. The viability (% of control) in test [7] came out at 3.32%.
In the same order, the values of `CCC=CC[C@H]1C(=O)CC[C@@H]1CC(=O)OC` are “inactive”, “inactive”, “inactive”, “inactive” and 114%.
In the same order, the values of `Cc1csc(-c2nnc(Nc3ccc(Oc4ncccc4-c4ccnc(N)n4)cc3)c3ccccc23)c1` are “inactive”, 1.06 µM (active), 23.5 µM (active), “inactive” and 4.09%.
For the compound `COc1ccc(CCN(C)CCCOc2ccc(S(=O)(=O)c3[nH]c4ccccc4c3C(C)C)cc2)cc1OC`, the compound was classed as inactive in [6]. Besides, in test [7], the viability (% of control) is 4.97%.
In the case of `Nc1ccc(-c2ccc3ncc4ccc(=O)n(-c5cccc(C(F)(F)F)c5)c4c3c2)cn1`, the Potency was 0.833 µM (active) in test [9], 4.73 µM (active) in [10] and 0.118 µM (active) in test [8]. In [6], the compound was called inactive. Moreover, in test [7], the viability (% of control) was 9.02%.
For `CCCCn1c(=O)n(Cc2ccccc2F)c(=O)c2[nH]c(Cc3ccc(NC(C)=O)cc3)nc21`, in that order: “inactive”, 6.68 µM (active), “inactive”, “inactive” and 5.19%.
As to `Cc1cccc(Nc2nc(N[C@@H]3CCCC[C@H]3N)ncc2C(N)=O)c1`, the Potency entry in [9] is “inactive”. The call in test [6] was inactive. Besides, the viability (% of control) in [7] is 2.81%.
As to `CC(C)C[C@H](NC(=O)c1cc2ccccc2s1)C(=O)N1CCN(C(=O)[C@H](CO)NS(=O)(=O)c2ccc(Cl)cc2Cl)CC1`, the Potency result in test [9] is “inactive”. Also, the result in [6] was inactive. Also, in test [7], the viability (% of control) was -0.483%. Besides, the viability, percent of control in [11] stood at 3.69%.
Consider `CCc1cc(-c2n[nH]c(C)c2-c2ccc3c(c2)OCCO3)c(O)cc1O`, for which, in test [6], the outcome was inactive. Also, the Potency in test [10] was 3.75 µM (active); in [8], 23.5 µM (active). Also, in test [7], the viability (% of control) stood at 38.2%.
For the compound `CCCCOCCOc1nc(-c2ccc(C(=O)O)c(F)c2)sc1C`, the Potency result in test [9], in [10] and in test [8] was “inactive” throughout. Further, in test [6], the call was inactive. The viability (% of control) in test [7] was determined as 98.4%.
With `CC(C)(C)c1[nH]cnc1C=c1[nH]c(=O)c(=Cc2ccccc2)[nH]c1=O`, the result in test [6] was inactive. For the same compound, in test [7], the viability (% of control) is 1.63%. Moreover, in test [11], the viability, percent of control stood at 7.81%.
Regarding `CC(=O)Nc1cccc(-n2c(=O)n(C3CC3)c(=O)c3c(Nc4ccc(I)cc4F)n(C)c(=O)c(C)c32)c1`, the result in [6] was inactive. The viability (% of control) in test [7] worked out at 0.993%.
